hNpr1 antagonist: Natriuretic polypeptide receptor (hNpr1) antagonism - Primary qHTS. HEK293 hNpr1 GloSensor cGMP, ANP-stimulated luminescence. Atrial natriuretic peptide receptor 1 (Homo sapiens), P16066. Potency, µM (highest dose often 46.3 µM), for inactives: at the top dose activity change, negative = inhibition, actives largely listed as inhibitors. hit rate 1.6% among 76,000; calls by dose curve; note: nearly all actives have a fitted effect of over 60% in size
Target sequence (P16066 whole entry, looked up): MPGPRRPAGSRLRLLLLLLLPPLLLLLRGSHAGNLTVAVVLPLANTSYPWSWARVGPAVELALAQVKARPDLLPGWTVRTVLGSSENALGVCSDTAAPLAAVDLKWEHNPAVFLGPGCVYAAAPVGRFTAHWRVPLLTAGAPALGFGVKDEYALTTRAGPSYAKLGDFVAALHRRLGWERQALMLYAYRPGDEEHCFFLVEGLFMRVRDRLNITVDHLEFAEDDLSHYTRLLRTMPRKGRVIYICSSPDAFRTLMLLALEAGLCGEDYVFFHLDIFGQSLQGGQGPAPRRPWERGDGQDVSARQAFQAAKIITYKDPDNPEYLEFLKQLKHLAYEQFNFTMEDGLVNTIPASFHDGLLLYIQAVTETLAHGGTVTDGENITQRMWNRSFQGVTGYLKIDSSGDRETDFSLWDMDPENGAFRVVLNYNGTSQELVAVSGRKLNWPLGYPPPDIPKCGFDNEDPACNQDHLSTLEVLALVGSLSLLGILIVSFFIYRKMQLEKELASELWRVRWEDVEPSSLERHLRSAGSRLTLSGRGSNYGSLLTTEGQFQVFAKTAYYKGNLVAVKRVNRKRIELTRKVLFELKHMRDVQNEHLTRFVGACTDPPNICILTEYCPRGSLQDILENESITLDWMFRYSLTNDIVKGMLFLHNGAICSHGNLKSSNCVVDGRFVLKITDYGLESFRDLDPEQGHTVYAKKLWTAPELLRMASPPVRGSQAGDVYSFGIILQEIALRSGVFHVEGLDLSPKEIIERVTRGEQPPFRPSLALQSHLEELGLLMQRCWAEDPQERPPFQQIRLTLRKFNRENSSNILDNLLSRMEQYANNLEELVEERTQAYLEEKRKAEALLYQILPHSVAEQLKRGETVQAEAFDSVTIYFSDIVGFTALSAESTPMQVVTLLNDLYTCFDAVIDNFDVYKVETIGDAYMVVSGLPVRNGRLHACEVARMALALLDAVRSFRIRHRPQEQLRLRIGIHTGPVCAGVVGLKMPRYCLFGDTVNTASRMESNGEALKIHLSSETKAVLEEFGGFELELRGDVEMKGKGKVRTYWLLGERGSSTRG
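Compound pre-incubated 30 min at room temperature on GloSensor-loaded HEK293 cells stably carrying hNpr1 and the pGS-40F cGMP biosensor. Stimulation uses hNppA at 0.1 nM final; luminescence is taken at baseline and 20 min post-agonist.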
SNCA expr inh: Primary qHTS assay for inhibitors of alpha-synuclein gene (SNCA) expression | HEK-293 SNCA-luciferase knock-in, luminescence, 24 h | Potency, µM (series often up to 57.2 µM), for the others: at the top dose activity change, negative = inhibition, actives largely listed as inhibitors | hit rate 0.17% among 140,000 | AID 1671194, 2021;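 note: plate controls were DMSO cells for no effect and cell-free wells for full effect; nearly all actives have a fitted effect of over 45% in size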
FLuc inh: Firefly luciferase inhibition profiling of diverse chemical library using quantitative high-throughput screening; Potency, µM (series often up to 115 µM), usual class: inhibitors; purified P. pyralis luciferase, luminescence, biochemical; Luciferin 4-monooxygenase (Photinus pyralis), P08659; AID 1347043, 2019; hit rate 2.5% among 76,000; note: nearly all actives have a fitted effect of over 65% in size
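FLuc 10nM, D-luciferin 10uM, ATP 10uM, Mg acetate 10mM, Tris acetate pH 7.5, Tween/BSA; cpd qHTS; enzyme added last; CCD luminescence.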
3T3 cytotox: Cytotoxic Profiling in NIH 3T3 Cell Line of Diverse Libraries Using Quantitative High-Throughput Screening | NIH 3T3 viability, CellTiter-Glo ATP luminescence, 48-72 h | Potency, µM (highest dose often 96.7 µM), without a hit: at the top dose activity change, negative = cytotoxicity, most hits filed as inhibitors | hit rate 4.3% among 94,000; note: nearly all actives have a fitted effect of over 55% in size
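Cells were seeded at 400 per well, treated with pin-transferred compound, and kept 48 or 72 hr at 37 °C before CellTiter-Glo addition and luminescence imaging of cellular ATP.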
HEK cytotox: Cytotoxic Profiling in HEK 293 Cell Line of Diverse Libraries Using Quantitative High-Throughput Screening; hit rate 6.6% among 94,000; HEK 293 viability, ATP luminescence (CellTiter-Glo), 48-72 h; Potency, µM (highest dose often 115 µM), without a hit: top-dose activity change, negative = cytotoxicity, hits mostly inhibitors; AID 1345083, 2018; note: nearly all actives have a fitted effect of over 60% in size
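HEK 293 cells seeded at 250 cells/well were exposed to compound for 48 or 72 hr at 37 degree Celsius. Viability taken as ATP content by CellTiter-Glo luminescence.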
SNCA viab count: GF-AFC viability counterscreen for inhibitors of alpha-synuclein gene (SNCA) expression; HEK-293-SNCA-luc viability, GF-AFC fluorescence, 24 h; Potency, µM (highest dose often 57.1 µM), for inactives: top-dose activity change, negative = cytotoxicity, usual class: cytotoxic; hit rate 0.12% among 150,000;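 note: 0% = DMSO-treated cells and -100% = medium-only wells without cells; nearly all actives have a fitted effect of over 30% in size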
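Cytotoxicity counterscreen: after 24 h compound treatment of genome-edited SNCA-luciferase HEK-293 cells, live-cell protease substrate GF-AFC read by fluorescence after 30 min; activity scaled between DMSO (0%) and medium-only (-100%), curves Hill-fitted.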
Numbers without * were called inactive; i = inactive; ? = inconclusive; . = no result given; ! = a repeat was not active; [ ] = remark or other dose. Sampled rows, rich in hits. Any-hit rate of the full collection: about 7.4%. Unless noted, calls come from the whole dose curve; as a rule, active = well fitted curve in the direction sought with a large enough effect; inconclusive = small, poorly fitted or top-dose-only effect, or another doubt; inactive = no such curve, though single readings can be large; an effect the other way counts as inactive or inconclusive. Unless noted, % is set by controls: 0 for no effect and ±100 for the full control effect; potency is the fitted concentration of half-maximal effect.

SMILES | hNpr1 antagonist | SNCA expr inh | FLuc inh | 3T3 cytotox | HEK cytotox | SNCA viab count
C#CCNC(=O)C1CCCN1Cc1ccc(-c2cncnc2)cc1 (stereo unspecified) | . | -16%[87.6 µM] | . | -13%[138 µM] | -18%[172 µM] | 1%[87.6 µM]
Cc1cccc(-c2nc3cc(C(=O)NCc4ccc(Cl)cc4)ccc3o2)n1 | . | 22% | . | -19% | ? | -1%
CCN(CCOc1ccc(C)cc1)C(=O)c1c(O)cccc1O | -21% | 5% | i | ? | ? | -10%
CNC(=O)CCn1ncc2cc(OCc3ccccc3-c3cc(F)ccc3OC)ccc21 | -19%[70.6 µM] | ? | 40µM* | ? | 79µM* | ?
C=CCNC(=O)[C@@H]1Cc2cn(Cc3c(C)noc3C)c3cccc(c23)[C@H](CC(C)C)N1 | 0%[70.6 µM] | -6%[87.6 µM] | i | 112µM* | 100µM* | -2%[87.6 µM]
NC(=O)c1noc2c1CN(c1cc(-c3ccccc3)nc3ccnn13)CC2 | -21% | 8% | i | ? | 45µM* | -16%
CCN1C(=O)Cc2ccccc2C1C(=O)NCc1ccccc1C (stereo unspecified) | -11% | -19% | i | 3% | -8% | 3%
CCN1c2cc(C(=O)Nc3cccc(Br)c3)ccc2C(=O)N2CCCCC21 (stereo unspecified) | -7% | 13% | i | 18µM* | 18µM* | 16%[12.5 µM]
CC(C)CNC(=O)N1CCC(CC2CC2)(NS(C)(=O)=O)CC1 | . | -1% | . | i | 5% | 5%
Cc1nnc2ccc(N3CCCC(NC(=O)c4cccc(Cl)c4)C3)nn12 (stereo unspecified) | . | . | . | ? | 79µM* | .
C[S+](=O)([O-])N1CCN(C(=O)c2nc3cccnc3n(CCc3ccccc3)c2=O)CC1 | . | 4% | . | -9% | 4% | 10%
CC(C)C[C@@H]1N[C@H](C(=O)NCc2ccc(C(F)(F)F)cc2)Cc2c[nH]c3cccc1c23 | -7%[70.6 µM] | ? | i | 28µM* | 32µM* | ?
O=C(NC1CC1)c1ccc2nnc(-c3cc(C(F)(F)F)cc(C(F)(F)F)c3)n2c1 | . | -4% | . | ? | ? | 6%
CCn1ncc(NC(=O)Cn2ncc3cc(-c4ccc(C(=O)N(C)C)cc4)ccc32)n1 | -12% | 23% | 6.3µM* | -21% | 45µM* | -16%
O=C1[C@@H]2C[C@@H](CN2Cc2cnc3ccccc3c2)Oc2ccccc2N1Cc1ccccc1 | -19% | 3% | i | ? | 50µM* | -20%
Cc1cc(C2CC(C(=O)NCCc3ccccc3)CN(C(=O)NC(C)C)C2)ccc1F (stereo unspecified) | 3% | 19% | i | ? | 40µM* | 0%
Cc1ccc(-c2ccccc2CN2CCC(C(=O)N3CCN(Cc4ccccc4)CC3)CC2)cc1Cl | . | -22% | . | ? | ? | 1%
COc1cccc(C(=O)N2CCCC(c3noc(COc4ccccc4)n3)C2)c1 (stereo unspecified) | -6% | 1% | i | -29% | ? | -1%[12.5 µM]
Cc1nn(-c2ccc(C(C)(C)C)cc2)c(C)c1[C@@H]1C=C[C@@H](NC(=O)NC(C)C)C1 | ? | -15%[87.6 µM] | 14µM* | 45µM* | 45µM* | ?
CCc1nncn1C1CCN(S(=O)(=O)c2ccc(Cl)s2)CC1 | . | -7% | . | -26% | ? | 4%
Cc1nn(-c2ccc(C(F)(F)F)cc2)c(C)c1[C@@H]1C=C[C@@H](NC(=O)c2ccc(N(C)C)cc2)C1 | -14% | 15% | ? | ? | ? | -3%
CCc1nc2c(c(-c3ccc(O)cc3)n1)CCN(C(=O)Cc1ccc(OC)cc1)CC2 | . | -23% | . | -28% | -8% | -23%
O=C(C[C@@H]1CCNC[C@@H]1Cc1cc(COc2ccccc2)on1)NC1CCCCC1 | 4%[70.6 µM] | 4%[87.6 µM] | i | 63µM* | 100µM* | 2%[87.6 µM]
CCCNC(=O)C1CCCCc2nnc(-c3ccccc3)n21 (stereo unspecified) | . | 3% | . | i | 1% | 9%
O=C(NC1CC1)c1ccccc1OC1CN(Cc2cc(F)c(F)c(F)c2)C1 | -10% | 1% | i | ? | ? | -2%
SMILES | hNpr1 antagonist | SNCA expr inh | FLuc inh | 3T3 cytotox | HEK cytotox | SNCA viab count
COc1ccccc1-c1cc(NCC2CCOCC2)c2onc(C)c2n1 | 2%[70.6 µM] | 2%[87.6 µM] | i | -22%[138 µM] | ? | 6%[87.6 µM]
COc1ccc(Cc2nnc3ccc(C(=O)NCCCc4ccccc4)cn23)cc1 | . | -25% | . | ? | -22% | 7%
Cc1ccccc1C(=O)N1CCC(C(=O)N2CCCC(c3nc4ccncc4[nH]3)C2)CC1 (stereo unspecified) | . | 25% | . | i | i | -1%
O=[S+]([O-])(c1cccc(C(F)(F)F)c1)N1CCCN(c2ccnc3ccnn23)CC1 | . | 0% | . | ? | 45µM* | 10%
C[S+](=O)([O-])c1ccc(-c2cnc3[nH]cc(CC(=O)N4CCOCC4)c3c2)cc1 | 0%[70.6 µM] | 9%[87.6 µM] | i | 45µM* | -3%[172 µM] | -7%[87.6 µM]
O=C(c1ccccc1F)N1CCCC(c2nn(-c3ccccn3)c(=O)[nH]2)C1 (stereo unspecified) | . | -9% | . | -27% | ? | -1%
CC1(C)[C@H]2CC[C@@H](CNC(=O)c3ccc(Cl)cc3)[C@@H]1C2 | -8%[70.6 µM] | ? | i | 40µM* | ? | -26%[87.6 µM]
O=C(c1ccccc1Cl)N1CCC2(CC1)Cc1ccccc1NC2=O | 5% | 12% | i | ? | 45µM* | 1%
CN1CCC(Nc2nccc3c(=O)cc(N(C)c4ccccc4)oc23)CC1 | -3%[70.6 µM] | 21%[87.6 µM] | i | ? | -10%[172 µM] | -10%[87.6 µM]
Cc1ccc(CN2CCc3nc(C(=O)Nc4cccnc4)oc3CC2)o1 | -10%[70.6 µM] | 83%[87.6 µM] | ? | -21%[138 µM] | ? | -4%[87.6 µM]
CC(=O)NC1(C)CCN(Cc2ccc(Nc3ccccc3)cc2)C1 (stereo unspecified) | 2%[70.6 µM] | 140%[87.6 µM] | ? | ? | ? | 1%[87.6 µM]
CN1CCC(Oc2ccc(C(=O)NCCc3ccccn3)cn2)CC1 | -1% | 70% | 40µM* | -11% | -8% | 9%
O=C(c1nnc(CNc2ccc(OC(F)(F)F)cc2)n1-c1ccccc1)N1CCC[C@@H]1CN1CCCC1 | 3% | -4% | i | ? | 71µM* | -1%
Cc1cccc(-n2nnnc2S(C)(=O)=O)c1 | . | ? | . | . | . | 22µM*
CNC(=O)C1CCN(c2nccc(Nc3ccc(C)cc3)n2)CC1 | . | 59%[87.6 µM] | . | ? | ? | 1%[12.5 µM]
CCOC(=O)[C@@H]1CN(C(=O)c2ccccc2OC(F)(F)F)[C@H]2c3ccc(OC)cc3O[C@@H]12 | . | . | . | -36% | ? | .

Assay outcomes deposited in PubChem BioAssay by National Center for Advancing Translational Sciences (NCATS).
